Test results reported in PubChem BioAssay AID1159580 (chemical genetic matrix, 2015).
Where “and” joins values, the source holds several entries; their conditions need not be identical. Equal entries are not always repeated. The campaign covered roughly 5,500 compounds. About 2,000 (36%) were called active. About 18% were inconclusive and are not listed. Rule as the data show it: active = normalized growth mostly below about 0.91 (no sharp cut-off); inconclusive = no clear call, values can overlap the other calls; inactive = mostly above about 0.92. Some of the results follow. *1 amine or outer side, *2 acyl side, *3 side chain or, on linkers, in order; H or OH if unused. Where a SMILES comes first, the peptide text is derived from it. Bridges are numbered along the chain shown (N, C = ends). [ ]: non-standard residue; d: D form. The star is where a group is joined. ξ: configuration not given here. ΔAla(E,3-NHCONH2) = NC(=O)N/C=C(/N)C(=O)O; X2 = NC1=NCCC(C(N[*:1])C(=O)[*:2])N1; ξβ3hOrn = NCCCC(N)CC(=O)*; Dap = NC[CH](N)C(=O)O

Test: chemical genetic growth profiling, strain panel (AID 1159580);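 also: tested at 20 µM; growth read once vehicle control cultures reached saturation at 30 °C; 1 = growth at the plate median or of vehicle wells; lower values mean less growth of the strain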
Details: S. cerevisiae deletion strains, growth OD

Measured: normalized growth

NCCCC(N)CC(=O)NCC1NC(=O)C(CO)NC(=O)C(N)CNC(=O)C(C2CCN=C(N)N2)NC(=O)/C(=C\NC(N)=O)NC1=O (stereo not drawn) (H-[Dap]S[Dap](ξβ3hOrn)[ΔAla(E,3-NHCONH2)][X2]; lactam 1-C; configuration not given here)
inactive: locus YAL013W, strain DEP1, hits give low values 0.999 | locus YAL021C, strain ccr4, hits give low values 1.01 | locus YAL026C, strain drs2, hits give low values 0.994 | locus YAL030W, strain snc1, hits give low values 1.03 | locus YBL061C, strain skt5, hits give low values 1.02 | locus YBR009C, strain hhf1, hits give low values 0.975 | locus YBR021W, strain FUR4, hits give low values 0.997 | locus YBR023C, strain chs3, hits give low values 1.01 | locus YBR171W, strain sec66, hits give low values 1.02 | locus YBR229C, strain ROT2, hits give low values 1.01 | locus YBR231C, strain swc5, hits give low values 1.05 | locus YBR279W, strain paf1, hits give low values 1.01 | locus YCL011C, strain gbp2, hits give low values 0.984 | locus YCL016C, strain dcc1, hits give low values 0.989 | locus YCL029C, strain bik1, hits give low values 1.03 | locus YCL069W, strain vba3, hits give low values 1.01 | locus YCR088W, strain abp1, hits give low values 1.02 | locus YDL005C, strain med2, hits give low values 0.994 | locus YDL035C, strain GPR1, hits give low values 1.01 | locus YDL040C, strain nat1, hits give low values 1.01 | locus YDL074C, strain BRE1, hits give low values 1.02 | locus YDL101C, strain DUN1, hits give low values 1 | locus YDL185W, strain tfp1, hits give low values 1.03 | locus YDL192W, strain arf1, hits give low values 0.998 | locus YDR001C, strain nth1, hits give low values 0.999 | locus YDR069C, strain doa4, hits give low values 1.03 | locus YDR101C, strain arx1, hits give low values 1.02 | locus YDR137W, strain rgp1, hits give low values 0.991 | locus YDR159W, strain sac3, hits give low values 0.975 | locus YDR162C, strain NBP2, hits give low values 1.01 | locus YDR195W, strain ref2 1.05 | locus YDR297W, strain sur2, hits give low values 1.03 | locus YDR318W, strain mcm21, hits give low values 1.02 | locus YDR334W, strain swr1, hits give low values 1 | locus YDR335W, strain msn5, hits give low values 1.02 | locus YDR388W, hits give low values 1.01 | locus YDR392W, strain spt3, hits give low values 0.928 | locus YDR502C, strain sam2, hits give low values 1.01 | locus YEL003W, strain gim4, hits give low values 1.04 | locus YEL037C, strain rad23, hits give low values 1.02 | locus YEL061C, strain CIN8 (second series), hits give low values 1.02 | locus YEL061C, strain CIN8, hits give low values 0.997 | locus YER015W, strain faa2, hits give low values 1.01 | locus YER016W, strain bim1, hits give low values 0.993 | locus YER110C, hits give low values 1.02 | locus YER111C, strain swi4, hits give low values 0.999 | locus YER155C, strain BEM2 (second series), hits give low values 1 | locus YER155C, strain BEM2, hits give low values 1 | locus YER167W, strain BCK2, hits give low values 0.996 | locus YFR010W, strain ubp6, hits give low values 1.05 | locus YGL078C, strain dbp3, hits give low values 1.02 | locus YGL086W, strain mad1, hits give low values 0.997 | locus YGL167C, strain pmr1, hits give low values 1.02 | locus YGL173C, strain kem1, hits give low values 1.04 | locus YGL227W, strain vid30, hits give low values 1.01 | locus YGL240W, strain doc1, hits give low values 1.06 | locus YGL248W, strain PDE1, hits give low values 1.01 | locus YGL253W, strain hxk2, hits give low values 0.984 | locus YGR078C, strain PAC10, hits give low values 1.01 | locus YGR135W, strain pre9, hits give low values 1.04 | locus YGR229C, strain SMI1, hits give low values 1.02 | locus YGR252W, strain gcn5, hits give low values 0.993 | locus YHR013C, strain ard1, hits give low values 1.03 | locus YHR027C, strain rpn1, hits give low values 1.01 | locus YHR030C, strain SLT2, hits give low values 1 and 1.03 | locus YHR079C, strain IRE1 (second series), hits give low values 1.02 | locus YHR079C, strain IRE1, hits give low values 1.03 | locus YHR094C, strain hxt1, hits give low values 1.01 | locus YHR129C, strain ARP1, hits give low values 0.999 | locus YHR142W, strain chs7, hits give low values 1.01 | locus YHR200W, strain rpn10, hits give low values 1.02 | locus YIL066C, strain RNR3, hits give low values 1.01 | locus YIL073C, strain SPO22, hits give low values 1.08 | locus YIL125W, strain kgd1, hits give low values 1.01 | locus YIR030C, strain dcg1, hits give low values 1.01 | locus YJL092W, strain hpr5, hits give low values 1.03 | locus YJL095W, strain BCK1 (second series), hits give low values 1.03 | locus YJL095W, strain BCK1, hits give low values 1.01 and 1.04 | locus YJL115W, strain asf1, hits give low values 1.02 | locus YJL129C, strain trk1, hits give low values 1.01 | locus YJL134W, strain LCB3, hits give low values 1.01 | locus YJL154C, strain vps35, hits give low values 1.01 | locus YJL164C, strain tpk1, hits give low values 1 | locus YJL166W, strain qcr8, hits give low values 1.04 | locus YJL168C, strain set2, hits give low values 1.01 | locus YJL187C, strain SWE1 (second series), hits give low values 1.01 | locus YJR043C, strain POL32, hits give low values 1.01
